Rows were chosen to be rich in hits. Some 8.1% of all compounds tested hit in one or more screens of this group.
KB-3-1 cytotox: KB-3-1 parental cell cytotoxicity | KB-3-1 viability, CellTiter-Glo ATP luminescence, 72 h | Potency, µM (series often up to 46.1 µM), hits mostly cytotoxic | 400,000 compounds, 1.4% hits; note: % is set by controls: 0 for no effect and ±100 for the full control effect; nearly all actives have a fitted effect of over 60% in size
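72 h, 37 °C compound treatment of KB-3-1 parental cells; CellTiter-Glo added, 10 min, luminescence read. Data corrected against DMSO-only plates and normalized before curve fitting.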
ELG1 repair inh: ELG1-dependent DNA repair inhibition. HEK293T ELG1-luciferase reporter, luminescence, 16 h; DNA damage induced by 5-fluorouridine. Potency, µM (titrated, usually from 46.1 µM), for the others: at the top dose activity change, negative = inhibition, usual class: inhibitors. 330,000 compounds, 2.3% hits. AID 504467; note: % is set by controls: 0 for no effect and ±100 for the full control effect; nearly all actives have a fitted effect of over 55% in size
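5-Fluorouridine DNA damage + compound/DMSO, 2,000 cells/well, 16 h, 37 °C/5% CO2. ONE-Glo, 30 min RT, luminescence. Readout = decrease in reporter signal.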
MCF10A rereplic: inducers of DNA re-replication in MCF 10A breast cells; MCF 10A DNA re-replication, Hoechst nuclear intensity, 48 h; 350,000 compounds, 2.9% hits; Potency, µM (highest dose often 46.1 µM), inactives show at the highest dose activity, positive = re-replication, hits mostly activators; note: % of control where 0% means no effect; nearly all actives have a fitted effect of over 50% in size
KB-V1 cytotox: kills drug-selected multidrug resistant KB-V1 cells; KB-V1 MDR cells viability, CellTiter-Glo, 72 h; Potency, µM (titrated, usually from 46.1 µM), actives largely listed as cytotoxic; 400,000 compounds, 3.4% hits; AID 1347076; note: % is set by controls: 0 for no effect and ±100 for the full control effect; nearly all actives have a fitted effect of over 60% in size
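Luminescent ATP read-out (CellTiter-Glo, 10 min) measures survival of drug-selected KB-V1 MDR cells after 72 h, 37 degrees C compound exposure. Medium: phenol-red-free DMEM, 10% FBS. Values from fitted concentration-response curves.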
SW480 rerep: inducers of DNA re-replication in SW480 colon cancer cells. SW480 DNA re-replication, Hoechst DNA content imaging, 48 h. Potency, µM (highest dose often 46.1 µM), without a hit: top-dose re-replication activation, most hits filed as activators. 340,000 compounds, 1.8% hits. AID 624297; note: % of control where 0% means no effect; nearly all actives have a fitted effect of over 55% in size
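Image-based DNA-content assay: after two days of treatment, nuclei were labelled with the DNA dye Hoechst and imaged, and hits were compounds raising the count of nuclei showing high fluorescence intensity.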
ELG1 FLuc counter: luciferase inhibition in cell-free luciferin readout for ELG1 hits; AID 624247; 350 compounds, 3% hits; Potency, µM (doses to about 46.1 µM), for inactives: top-dose activity change, negative = inhibition, actives largely listed as inhibitors; shares compounds with ELG1 repair inh; cell-free firefly luciferase luminescence counter-screen, ViewLux; note: % is set by controls: 0 for no effect and ±100 for the full control effect
ELG1-Luc inh: confirmation of human ELG1-dependent DNA repair inhibitors. shares compounds with ELG1 repair inh. HEK293T ELG1-luciferase levels, luminescence; cells co-treated with 5-fluorouridine. Potency, µM (series often up to 46.1 µM), for inactives: at the highest dose activity change, negative = inhibition, hits mostly inhibitors. 670 compounds, 68% hits. AID 624248; note: % is set by controls: 0 for no effect and ±100 for the full control effect; nearly all actives have a fitted effect of over 55% in size
Target sequence (Q96QE3 whole entry, looked up): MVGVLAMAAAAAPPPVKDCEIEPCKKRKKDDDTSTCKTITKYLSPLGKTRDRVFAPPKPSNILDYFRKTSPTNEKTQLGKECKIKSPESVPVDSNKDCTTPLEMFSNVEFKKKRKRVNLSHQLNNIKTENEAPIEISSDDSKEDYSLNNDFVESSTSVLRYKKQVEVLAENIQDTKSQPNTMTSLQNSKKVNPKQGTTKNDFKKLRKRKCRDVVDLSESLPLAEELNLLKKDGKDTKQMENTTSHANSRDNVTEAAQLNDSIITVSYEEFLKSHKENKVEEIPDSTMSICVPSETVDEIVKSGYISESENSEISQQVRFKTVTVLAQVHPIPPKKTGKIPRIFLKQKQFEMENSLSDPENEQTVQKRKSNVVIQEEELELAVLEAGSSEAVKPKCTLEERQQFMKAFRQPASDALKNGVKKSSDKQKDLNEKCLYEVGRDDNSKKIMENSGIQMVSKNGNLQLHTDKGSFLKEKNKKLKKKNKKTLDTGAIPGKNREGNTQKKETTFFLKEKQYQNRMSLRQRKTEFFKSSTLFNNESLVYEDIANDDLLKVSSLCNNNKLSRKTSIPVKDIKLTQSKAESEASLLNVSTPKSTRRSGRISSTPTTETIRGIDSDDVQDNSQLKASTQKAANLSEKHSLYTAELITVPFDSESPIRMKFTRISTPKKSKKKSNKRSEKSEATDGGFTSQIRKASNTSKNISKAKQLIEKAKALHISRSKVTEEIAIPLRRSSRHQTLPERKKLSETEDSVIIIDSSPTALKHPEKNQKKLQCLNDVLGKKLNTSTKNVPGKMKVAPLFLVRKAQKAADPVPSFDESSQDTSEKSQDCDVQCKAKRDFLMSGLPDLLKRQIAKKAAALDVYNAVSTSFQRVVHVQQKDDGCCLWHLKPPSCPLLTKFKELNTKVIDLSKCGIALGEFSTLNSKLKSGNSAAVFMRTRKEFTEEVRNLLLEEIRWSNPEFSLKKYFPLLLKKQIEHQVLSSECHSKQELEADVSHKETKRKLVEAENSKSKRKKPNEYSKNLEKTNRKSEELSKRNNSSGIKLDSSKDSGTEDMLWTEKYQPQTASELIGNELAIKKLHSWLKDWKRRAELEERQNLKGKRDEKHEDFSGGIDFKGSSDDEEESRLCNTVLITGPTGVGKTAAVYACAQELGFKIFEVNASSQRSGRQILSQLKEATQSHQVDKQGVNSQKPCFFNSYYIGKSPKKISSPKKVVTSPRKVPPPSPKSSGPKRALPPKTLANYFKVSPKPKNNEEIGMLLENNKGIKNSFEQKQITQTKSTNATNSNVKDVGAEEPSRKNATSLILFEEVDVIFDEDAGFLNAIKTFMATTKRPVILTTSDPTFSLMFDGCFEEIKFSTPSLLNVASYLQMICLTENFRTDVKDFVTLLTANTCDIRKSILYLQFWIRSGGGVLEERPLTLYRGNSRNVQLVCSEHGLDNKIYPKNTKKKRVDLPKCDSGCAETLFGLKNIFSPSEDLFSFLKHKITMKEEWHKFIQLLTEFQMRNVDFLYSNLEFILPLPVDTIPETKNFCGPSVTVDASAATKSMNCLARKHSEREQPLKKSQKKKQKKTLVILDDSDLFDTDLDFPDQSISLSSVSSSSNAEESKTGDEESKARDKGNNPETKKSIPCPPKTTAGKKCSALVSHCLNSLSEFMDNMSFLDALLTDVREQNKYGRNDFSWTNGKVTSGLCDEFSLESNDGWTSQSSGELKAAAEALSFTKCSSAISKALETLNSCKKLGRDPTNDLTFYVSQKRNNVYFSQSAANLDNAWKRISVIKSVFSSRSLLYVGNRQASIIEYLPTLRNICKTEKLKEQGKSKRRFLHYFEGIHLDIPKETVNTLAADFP
ELG1-Luc MMS: MMS-stimulated human ELG1 repair inhibition, confirmed; shares compounds with ELG1 repair inh; HEK293T luciferase-tagged ELG1 level, MMS stimulated; Potency, µM (highest dose often 46.1 µM), for the others: at the top dose activity change, negative = inhibition, most hits filed as inhibitors; 670 compounds, 53% hits; AID 624249; note: % is set by controls: 0 for no effect and ±100 for the full control effect; nearly all actives have a fitted effect of over 60% in size
ELG1 5-FU: confirmation of ELG1 repair inhibitors: viability with 5FU; shares compounds with ELG1 repair inh; cell viability with 5-FU, ELG1-dependent repair; Potency, µM (top dose mostly 46.1 µM), without a hit: top-dose activity change, negative = viability loss, most hits filed as cytotoxic; 670 tested, under 10 active; AID 624250;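 note: ELG1-luc HEK293T cells cotreated with 5-fluorouridine at 10 µM final; viability measured 16 h after compound addition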
ELG1 MMS cell: confirmation of ELG1 repair inhibitors: viability with MMS | shares compounds with ELG1 repair inh | Cell viability with MMS, ELG1-dependent DNA repair | Potency, µM (highest dose often 46.1 µM), without a hit: at the top dose activity change, negative = viability loss, most hits filed as cytotoxic | 670 compounds, 33% hits;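 note: ELG1-luc HEK293T cells co-treated with 10 µM MMS; viability read 16 h after compound addition; % is set by controls: 0 for no effect and ±100 for the full control effect; nearly all actives have a fitted effect of over 60% in size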
ELG1 unstim viab: counter-screen for ELG1 repair inhibitors: unstimulated cell viability. cell viability counter-screen, unstimulated, luminescence. shares compounds with ELG1 repair inh. Potency, µM (series often up to 45.9 µM), inactives show top-dose activity change, negative = loss of viability, usual class: cytotoxic. 900 compounds, 8% hits;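 note: compound exposure lasted 16 hours before reading; % is set by controls: 0 for no effect and ±100 for the full control effect; nearly all actives have a fitted effect of over 55% in size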
FLuc biochem: firefly luciferase inhibition counter-screen. Potency, µM (highest dose often 57.5 µM), inactives show at the highest dose activity, negative = inhibition, usual class: inhibitors. purified firefly luciferase, luminescence counter-screen. 350 compounds, 10% hits. AID 624253. shares compounds with ELG1 repair inh; note: % is set by controls: 0 for no effect and ±100 for the full control effect
* hit, by the source's call; i = inactive; ? = inconclusive; . = no result given; [ ] = remark or other dose. Calls come from the whole dose curve; as a rule, active = well fitted curve in the direction sought with a large enough effect; inconclusive = small, poorly fitted or top-dose-only effect, or another doubt; inactive = no such curve, though single readings can be large; an effect the other way counts as inactive or inconclusive. Potency is the fitted concentration of half-maximal effect.

SMILES	KB-3-1 cytotox	ELG1 repair inh	MCF10A rereplic	KB-V1 cytotox	SW480 rerep	ELG1 FLuc counter	ELG1-Luc inh	ELG1-Luc MMS	ELG1 5-FU	ELG1 MMS cell	ELG1 unstim viab	FLuc biochem
O=C(Nc1ccc(-c2nc3ccccc3c(=O)o2)cc1)c1ccco1	i	?	-3%	i	-4%	.	.	.	.	.	.	.
N#CC1(N2CCCCC2)CCCCC1	.	.	8%	.	-2%	.	.	.	.	.	.	.
CCN1C[C@]2(COC)[C@H](O)C[C@H](OC)[C@]34C1C([C@H](OC)[C@H]23)[C@]1(OC(C)=O)C2[C@@H](OC(=O)c3ccccc3)C(O)(C[C@H]24)[C@@H](OC)[C@@H]1O	.	.	4%	.	-7%	.	.	.	.	.	.	.
C=CCCC[C@@H]1OC(=O)CNC(=O)C([C@@H](C)CC)NC(=O)[C@@H]2CCCN2C(=O)C([C@@H](C)CC)OC(=O)[C@H](Cc2ccccc2)N(C)C(=O)[C@H](C(C)C)NC(=O)C1(C)C (some centres not stated)	?	.	.	i	.	.	.	.	.	.	.	.
O=c1[nH]c(=O)n(CCc2ccc(F)cc2)c(O)c1C=NCc1ccc2c(c1)OCO2	i	0%	?	i	7%	.	.	.	.	.	.	.
CCOC(=O)CN1C(=O)N[C@@H](c2cccc(C(F)(F)F)c2)C(C(C)=O)=C1C	i	.	?	i	-9%	.	.	.	.	.	.	.
C=CCn1cc(C=C2C(=O)NC(=O)NC2=O)c2ccccc21	i	8%	5%	i	-11%	.	.	.	.	.	.	.
CCCC(=O)O[C@@H]1[C@@H](C)[C@@]2(O)[C@@H](C=C(CO)C[C@]3(O)C(=O)C(C)=C[C@@H]23)[C@@H]2C(C)(C)[C@]12OC(=O)CCC	.	.	.	.	.	.	.	.	.	.	?	.
C[C@@H]1C[C@@H]2[C@H]([C@H]3C=C(COC(=O)c4ccccc4)[C@@H](O)[C@]4(O)[C@@H](O)C(OC(=O)c5ccccc5)=C[C@@]14C3=O)C2(C)C	.	.	.	.	.	96%	.	.	.	.	?	-1%
COc1cc2c(c(OC)c1OC)-c1ccc(O)c(=O)cc1C(NC(C)=O)CC2 (configuration not stated)	0.0082µM*	?	?	?	?	22%	.	.	.	.	-5%	1%
COc1cc2c(cc1OC)C1C(=O)c3c(cc4c(c3O)C=CC(C)(C)O4)OC1CO2 (configuration not stated)	.	.	.	.	.	-3%	?	0.71µM*	-4%	0.79µM*	?	?
CCN(Cc1ccccc1)C(=O)Cn1c(=O)oc2ccccc21	i	6%	-55%	i	-1%	.	.	.	.	.	.	.
C[C@@H]1C[C@H](C)C[C@H](C)[C@@H](O)CC(=O)O[C@H]([C@H]2CCC[C@H]2C(=O)O)C/C=C/C=C(/C#N)[C@H](O)[C@@H](C)C1	.	.	.	.	.	?	0.4µM*	0.79µM*	?	6.3µM*	?	5%
CC1OC(=O)C(C(C)C)NC(=O)C(C(C)C)OC(=O)C(C(C)C)NC(=O)C(C)OC(=O)C(C(C)C)NC(=O)C(C(C)C)OC(=O)C(C(C)C)NC(=O)C(C)OC(=O)C(C(C)C)NC(=O)C(C(C)C)OC(=O)C(C(C)C)NC1=O (configuration not stated)	.	.	.	.	.	?	12%	0.035µM*	?	0.079µM*	0.035µM*	4%
O=C(Nc1ccccc1F)Oc1cccc(OC(=O)Nc2ccccc2F)c1	i	?	12%	i	3%	.	.	.	.	.	.	.
CO/C1=C\C(C)=C\[C@@H](C)[C@@H](O)[C@H](C)C/C(C)=C/C=C/[C@H](OC)[C@H]([C@@H](C)[C@@H](O)[C@H](C)[C@H]2C[C@@H](O)[C@H](C)[C@@H](C(C)C)O2)OC1=O	.	.	.	.	.	5%	-3%	-19%	-8%	?	?	-1%
Cc1nc(N2CCN(Cc3ccccc3)CC2)nc2c1C(=O)CC(C)C2 (configuration not stated)	i	?	4%	21µM*	9%	.	.	.	.	.	.	.
Cc1onc(-c2ccccc2)c1C(=O)N[C@@H]1C(=O)N2C1SC(C)(C)[C@@H]2C(=O)O (some centres not stated)	i	.	-1%	i	?	.	.	.	.	.	.	.
CC1O[C@@H](OC2CC[C@@]3(C=O)C4CC[C@]5(C)C(C6=CC(=O)OC6)CC[C@@]5(O)C4CC[C@]3(O)C2)C(O)C(O)C1O (some centres not stated)	.	.	.	.	.	?	0.32µM*	0.16µM*	?	0.28µM*	0.14µM*	-8%
Cc1onc(-c2ccccc2Cl)c1C(=O)NCc1ccc2c(c1)cc(C)n2C	i	?	-5%	i	0%	.	.	.	.	.	.	.
CCCCCCCCCCCCCC(=O)O[C@@H]1[C@@H](C)[C@@]2(O)[C@H](C=C(CO)C[C@]3(O)C(=O)C(C)=C[C@@H]23)[C@@H]2C(C)(C)C12OC(C)=O (some centres not stated)	.	.	.	.	.	79%	.	.	.	.	?	?
O=C(Oc1ccc2cc(Br)ccc2c1)N1CCCCCC1	.	?	?	.	0%	.	.	.	.	.	.	.
CC(=O)O[C@H]1C[C@@H](O[C@@H]2[C@H](C)O[C@H](O[C@@H]3[C@H](C)O[C@H](O[C@@H]4CC[C@@]5(C)[C@@H](CC[C@]6(C)[C@]5(C)C[C@H](O)[C@]5(C)[C@@H](C7=CC(=O)OC7)CC[C@@]56O)C4)C[C@@H]3O)C[C@@H]2O)O[C@@H](C)[C@H]1O[C@H]1O[C@@H](CO)[C@@H](O)[C@@H](O)[C@@H]1O	.	.	.	.	.	?	1.1µM*	0.6µM*	?	1.7µM*	?	3%[35.2 µM]

Screens (PubChem)
